From PubChem BioAssay
An excerpt weighted towards active compounds, which were near 1.1% of everything screened.
Bfl-1 A1 inh = inhibitors of the anti-apoptotic protein A1, read as caspase activation | caspase activation, % (concentration not given with the values) | hit rate 0.066% among 330,000 | MEF A1-2A-BIM cells, Caspase-Glo 3/7 luminescence, 3 h; percent of clofoctol response, vehicle zero | AID 2462;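 active = over half of replicate activation scores above 10%, or exactly half above 10 with the replicate mean above 10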
APOBEC3G inh = inhibitors of human APOBEC3G DNA deaminase; Q9HC16; recombinant A3G, ssDNA deamination FAM/TAMRA fluorescence; inhibition, % at 20 µM; hit rate 0.28% among 330,000; AID 493012;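 active = inhibition of at least 40% at 20 µM, with no more than 30% in the related APOBEC3A deaminase screen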;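 also: plate controls were DMSO wells with A3G for no effect and wells lacking A3G enzyme for full effect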
Target sequence (Q9HC16 whole entry, looked up): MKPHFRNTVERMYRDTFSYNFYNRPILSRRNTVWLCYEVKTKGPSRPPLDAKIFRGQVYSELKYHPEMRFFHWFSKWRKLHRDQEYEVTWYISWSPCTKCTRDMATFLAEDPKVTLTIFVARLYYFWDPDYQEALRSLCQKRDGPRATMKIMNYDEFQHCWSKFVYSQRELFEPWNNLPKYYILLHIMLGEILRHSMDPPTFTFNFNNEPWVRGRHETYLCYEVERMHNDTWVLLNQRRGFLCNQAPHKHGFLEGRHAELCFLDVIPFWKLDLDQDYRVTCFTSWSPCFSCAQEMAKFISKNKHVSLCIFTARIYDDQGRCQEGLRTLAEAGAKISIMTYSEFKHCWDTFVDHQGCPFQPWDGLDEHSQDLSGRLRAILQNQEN
MIN6 prolif = MIN6 beta-cell proliferation induction; AID 2380; MIN6 cells proliferation, ATPlite luminescence, 48 h; cells starved in 0.2% serum; 100% = growth in 10% serum; proliferation, % at 10 µM; hit rate 0.29% among 330,000;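 active = compounds whose signal lies at least 3.5 SD above the mean of all wells on their plate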;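 also: 0% = DMSO-treated cells in low-serum medium and 100% = 10% serum control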
A3A deaminase = blocks human APOBEC3A ssDNA deamination. P31941. recombinant A3A, FAM/TAMRA ssDNA deamination fluorescence. inhibition, % at 20 µM. hit rate 0.41% among 330,000;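 active = at least 40% inhibition at 20 µM here, with at most 30% in a related deaminase screen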;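 also: plate controls were A3A with DMSO for no effect and wells lacking A3A enzyme for full effect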
APOBEC3G confirm = confirmation of human APOBEC3G DNA deaminase inhibitors; shares compounds with APOBEC3G inh; inhibition, % at 20 µM; recombinant A3G ssDNA deaminase, UDG/FAM-TAMRA fluorescence; hit rate 72% among 890;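 active = inhibition reaching a set limit in any replicate at 20 µM, the limit being 80% of the first screen's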
UDG A3G counter = E. coli UDG inhibition in APOBEC3G counter-screen | shares compounds with APOBEC3G inh | UDG counterscreen, FAM/TAMRA oligo fluorescence | 710 tested, under 10 active | inhibition, % at 20 µM;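 active = compounds giving 40% or more inhibition at 20 µM in any one of the three replicates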;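 also: plate controls were DMSO wells with UDG and oligo for no effect and DMSO wells lacking both for full effect; inhibitors lower the FAM signal released by uracil excision and alkaline cleavage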
Target sequence (P12295 whole entry, looked up): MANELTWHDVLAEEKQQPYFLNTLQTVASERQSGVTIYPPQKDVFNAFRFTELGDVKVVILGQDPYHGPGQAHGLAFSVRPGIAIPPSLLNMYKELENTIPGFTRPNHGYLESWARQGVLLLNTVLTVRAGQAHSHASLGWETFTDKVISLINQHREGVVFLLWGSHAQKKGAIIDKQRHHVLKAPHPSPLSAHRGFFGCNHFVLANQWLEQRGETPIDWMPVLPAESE
* = called active by the depositor; nt = no result given.

SMILES	Bfl-1 A1 inh	APOBEC3G inh	MIN6 prolif	A3A deaminase	APOBEC3G confirm	UDG A3G counter
COc1ccc(C=O)cc1COc1ccc(F)cc1F	1	7	-2	11	nt	nt
COc1ccccc1CNC(=O)[C@@H]1CCCN1S(=O)(=O)c1ccccc1F	1	-14	-1	-3	nt	nt
Cc1[nH]n(-c2ccccc2)c(=S)c1C=NCCCN=Cc1c(C)[nH]n(-c2ccccc2)c1=S	0	62*	-5	5	54*	-3
Cc1ccc(NC(=O)C2CCN(c3nc(C)cc(C)n3)CC2)cc1	1	48*	0	0	-7	0
c1ccc2nc(N3CCCC3)c(N3CCCC3)nc2c1	0	1	0	2	nt	nt
Cn1c(Cc2ccccc2)nnc1SCC(=O)NC1CC1	-1	-14	2	-1	nt	nt
N#C/C(=C(/O)COc1ccc(Cl)cc1)c1nc2ccccc2s1	-3	57*	-4	-3	-2	1
O=C(CN(Cc1ccccc1)C(=O)c1csnn1)NCCc1ccccc1	0	-9	-1	-5	nt	nt
COc1ccc(C2CC(c3ccc([N+](=O)[O-])cc3)=NN2C(=O)c2ccccc2)cc1OC (stereo not drawn)	0	-2	-3	-2	nt	nt
c1ccc(COn2c(-c3ccccc3)nc3c2CCc2nonc2-3)cc1	0	-4	1	-1	nt	nt
Cc1ccc(S(=O)(=O)N2[C@@H](c3ccccc3F)C(C(=O)O)=CC[C@H]2c2cccc(Cl)c2)cc1	2	-11	-5	-4	nt	nt
Cc1onc(-c2ccccc2)c1C(=O)Nc1nnc(COc2ccc(Cl)cc2)s1	0	58*	-4	-1	38*	-3
COCCCNC(=S)N(CCCO)Cc1cc2cc3c(cc2[nH]c1=O)OCO3	-2	48*	-2	-1	0	-3
CCN1CCN(c2ccc(NC(=O)c3ccc4c(c3)OCO4)cc2)CC1	-2	-2	0	0	nt	nt
COc1ccc(CNC(=O)C(c2ccccc2F)N(C(=O)c2csnn2)C2CC2)cc1 (stereo not drawn)	0	-5	-2	-4	nt	nt
CCCCC(=O)Nc1sc(C(=O)N(CC)CC)c(C)c1C(=O)OC	0	68*	-4	2	68*	2
COC(=O)CSc1nc(N)c2c3c(sc2n1)C(c1ccccc1)SC(c1ccccc1)C3 (stereo not drawn)	16*	43*	-5	-1	4	2
CCC(C)c1ccc(-n2c(=O)c3ccccc3n3c(=S)[nH]nc23)cc1 (stereo not drawn)	-1	23	-2	-8	nt	nt
O=C(Nc1cccc(N2C(=O)C=CC2=O)c1)c1cccs1	1	55*	-7	24	58*	nt
CSc1ccc(/C=C/C(=O)OCC(=O)NC2CC2)cc1	-1	-1	-5	-1	nt	nt
CN(C)c1ccc(/C=N/Nc2cccc(C(=O)O)c2)cc1	-11	47*	-3	2	27	nt
COCc1cc(C)c(C#N)c(=S)[nH]1	0	80*	-1	2	79*	-3
CCS(=O)(=O)c1ccc2oc(Nc3ccc(C(C)C)cc3)nc2c1	2	68*	-5	1	78*	2
COc1ccc(-n2nnc3c(SC(C(C)=O)C(=O)N(C)C)ncnc32)cc1 (stereo not drawn)	1	51*	-4	-1	5	-6
O=C(O)c1ccc(NC(=O)c2cccc(S(=O)(=O)Nc3ccc(C(=O)O)cc3)c2)cc1	1	3	-2	2	nt	nt
SMILES	Bfl-1 A1 inh	APOBEC3G inh	MIN6 prolif	A3A deaminase	APOBEC3G confirm	UDG A3G counter
Cc1ccc(C(=O)CSc2nnnn2C(C)C)c(C)c1	-3	54*	-2	-3	4	-2
CCn1c(N)c(C(=O)NC)sc1=S	0	59*	0	2	24	nt
O=c1c2ccccc2n2c(=S)[nH]nc2n1-c1ccccc1	-1	58*	1	-6	69*	-2
O=C1C=C(Nc2ccccc2)c2ccccc2C1=O	nt	-5	-5	-1	nt	nt
CC(C)c1ccc(NNC(=O)C2CCC2)cc1	1	50*	-4	4	17	nt
CCOC(=O)c1c(NC(C)=O)sc2c1CCC(C=O)=C2Sc1ccccc1	0	41*	-4	-4	2	3
Cc1cc(NS(=O)(=O)c2cc(Cl)sc2Cl)no1	-1	-4	-1	-2	nt	nt
Cc1occc1C(=O)NCc1ccc(C(=O)O)o1	0	1	-2	10	nt	nt
Cn1c(=O)c2ccccc2n2c(=S)[nH]nc12	0	44*	1	-7	70*	5
CCCCn1c(=O)c2ccccc2n2c(=S)[nH]nc12	0	40*	0	-5	71*	1
Cn1c(=S)[nH]c2cccnc21	1	-4	-1	1	nt	nt
Cc1ccc(NC(=O)CCCC2CCCCC2)c(O)c1	-1	-3	-5	2	nt	nt
COc1ccc(C(=O)C(C)OC(=O)CNC(=O)c2ccco2)cc1 (stereo not drawn)	-1	-4	-4	-3	nt	nt
CCOC(=O)CNC(=O)CCc1nnc2ccc(N3CCC(C)CC3)nn12	-3	-6	-1	-2	nt	nt
COc1ccc(CN2CCNC(=O)C2CC(=O)NCCC2=CCCCC2)c(F)c1 (stereo not drawn)	-1	1	-2	-1	nt	nt
C(=N\NC1=Nc2cccc3cccc1c23)/c1ccccc1	-2	41*	0	3	-1	nt
O=C(COc1ccccc1)NCC1COc2ccccc2O1 (stereo not drawn)	-1	-3	0	2	nt	nt
c1ccc(CCc2nn3c(Cn4cnc5ccccc54)nnc3s2)cc1	0	49*	-3	0	21*	-6
CCOc1ccc(NC(=O)Cn2sc3nc(C)cc(C)c3c2=O)cc1	1	80*	-6	-1	49*	-3
CCCc1ccc(OCc2ccccc2)c2c(=O)cc(C(=O)OCC)oc12	-1	-4	0	0	nt	nt
COc1cccc(C(=O)NCC(=O)N/N=C/c2c(C)[nH]c3ccccc23)c1	-1	44*	-4	5	0	nt
COC(=O)Nc1ccc(S(=O)(=O)N2CCCCC2C(=O)NCc2ccco2)cc1 (stereo not drawn)	-1	63*	-4	1	2	nt
CCCCN(CCCC)C(=O)c1sc2nc(N3CCOCC3)c3c(c2c1N)CCCC3	0	42*	-4	-1	-10	-2
CCN(CC)CCOCCOC(=O)C1(c2ccccc2)CCCC1	1	-4	-1	0	nt	nt
Cc1ccc(S(=O)(=O)N2CCOCC2)cc1NC(=O)COC(=O)Cc1ccccc1	-1	-6	0	0	nt	nt
COc1cccc(/C=N/n2c(-c3n[nH]c4c3CCC4)n[nH]c2=S)c1O	0	66*	-1	-4	82*	-12
CC(=O)N(C1=C(Cl)C(=O)c2ccccc2C1=O)C1CCCCC1	2	83*	-4	5	92*	-1
CSc1ccccc1OCc1cc(C(=O)NCCN2CCCc3ccccc32)no1	0	-3	-6	-5	nt	nt
